# Screens: PubChem BioAssay, several laboratories
# Sampled rows, rich in hits. Any-hit rate of the full collection: about 4%.
# Mtb betalactam = beta-lactam sensitization of Mtb H37Rv, H37Rv; M. tuberculosis H37Rv growth with meropenem, percent inhibition; inhibition, % at 25 µM; hit rate 0.27% among 330,000;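 also: growth measured after seven days incubation then overnight dye step; 0% = bacteria only wells and 100% = bacteria with antibiotic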
# Rv3671c inh = Rv3671c serine protease inhibitors, primary screen, biochemical, fluorescence polarization, M. tuberculosis H37Rv; hit rate 0.048% among 320,000; AID 2606, 2010; inhibition, % at 5.96 µM; P9WHR9; in the data active = inhibition above about 38%;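 also: extracellular domain of Rv3671c used as enzyme; 0% = enzyme with DMSO and 100% = no enzyme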
# FBA Mtb inh = Mtb FBA enzyme inhibitors, primary screen, biochemical, fluorescence, strain H37Rv; purified M. tuberculosis FBA, fluorescence read-out; inhibition, % at 1 µM; hit rate 2.3% among 360,000; AID 588726, 2011; in the data active = inhibition above about 27%;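 also: 0% = vehicle and 100% = reference inhibitor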
# GDH-TPI inh = GDH-TPI coupling enzyme inhibitors, primary screen, artefact control for M. tuberculosis FBA inhibitor project, biochemical, absorbance, full deck; hit rate 1.2% among 360,000; inhibition, % at 4.8 µM; GDH-TPI coupled enzyme counterscreen, NADH absorbance; in the data active = inhibition above about 30%;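 also: 0% = DMSO wells and 100% = wells lacking the enzyme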
# UGM FP inh = M. tuberculosis UGM enzyme inhibitors, primary screen, biochemical, fluorescence polarization, single point | purified UGM, fluorescence polarization probe displacement | hit rate 0.06% among 320,000 | inhibition, % at 10 µM | UDP-galactopyranose mutase (Mycobacterium tuberculosis (strain ATCC 25618 / H37Rv)), … | AID 504406, 2011; in the data active = inhibition above about 10%, passing the limit was not always enough
# RecA intein inh = Mtb RecA intein splicing inhibitors, primary screen, biochemical, fluorescence, HTS; Protein RecA (Mycobacterium tuberculosis (strain ATCC 25618 / H37Rv)), P9WHJ3; cell-free RecA intein splicing; inhibition, % (test concentration not listed); hit rate 0.75% among 290,000; AID 2221, 2009; in the data active = inhibition above about 30%;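 also: 0% = vehicle wells and 100% = reference inhibitor control wells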
# Target sequence (P9WHJ3 whole entry, looked up): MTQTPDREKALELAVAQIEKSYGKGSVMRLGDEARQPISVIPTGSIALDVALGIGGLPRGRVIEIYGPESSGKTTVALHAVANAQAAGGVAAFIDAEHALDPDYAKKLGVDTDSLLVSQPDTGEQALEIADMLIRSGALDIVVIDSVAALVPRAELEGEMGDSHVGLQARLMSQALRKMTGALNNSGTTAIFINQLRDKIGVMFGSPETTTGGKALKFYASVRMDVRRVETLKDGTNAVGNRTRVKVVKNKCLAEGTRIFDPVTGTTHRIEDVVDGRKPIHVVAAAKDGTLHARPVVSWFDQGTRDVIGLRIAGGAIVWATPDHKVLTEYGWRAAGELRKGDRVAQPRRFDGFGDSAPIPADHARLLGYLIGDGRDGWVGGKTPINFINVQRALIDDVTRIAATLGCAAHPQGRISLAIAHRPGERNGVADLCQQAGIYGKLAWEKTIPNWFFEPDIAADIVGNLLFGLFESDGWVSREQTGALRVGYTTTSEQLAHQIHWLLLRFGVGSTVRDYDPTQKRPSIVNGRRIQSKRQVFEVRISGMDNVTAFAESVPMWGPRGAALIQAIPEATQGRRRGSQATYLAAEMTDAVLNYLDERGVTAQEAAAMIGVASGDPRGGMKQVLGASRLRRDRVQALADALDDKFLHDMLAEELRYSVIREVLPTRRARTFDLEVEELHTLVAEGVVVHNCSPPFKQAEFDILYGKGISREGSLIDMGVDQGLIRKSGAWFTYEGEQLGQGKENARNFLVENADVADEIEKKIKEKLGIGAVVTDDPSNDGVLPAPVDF
# GFP chromophore = counter-screen: blocks GFP chromophore formation, dose response, counter-screen, biochemical, fluorescence, homogeneous; shares compounds with RecA intein inh; cell-free GFP chromophore formation; EC50, µM; hit rate 83% among 2,100
# * hit, by the source's call; . = no result given. Unless noted, no rule for the calls is given here.
SMILES,Mtb betalactam,Rv3671c inh,FBA Mtb inh,GDH-TPI inh,UGM FP inh,RecA intein inh,GFP chromophore
Cc1occc1-c1nnc(SCC(=O)N2CCCC(C)C2)o1 (stereo unspecified),70.7,-5.1,2.5,-2.2,.,.,.
O=C(c1ccc(F)cc1)N1CCN(c2ccc(N3CCOCC3)nn2)CC1,-6.6,-2.7,21.2,2.5,-1.3,-4.1,.
C[C@H](NC(=O)[C@@H]1CSC2c3ccccc3C(=O)N21)C(=O)NC1CCCCC1 (stereo partly specified),13.2,-7.8,5.5,8.3,3.7,1.1,.
Cc1nnc(Sc2cc(NCCCO)c([N+](=O)[O-])c3nonc23)s1,.,.,-8.8,0.6,.,91.4*,5.09*
c1cncc(CNc2ncnc3sc4c(c23)CCCC4)c1,-1.4,-0.3,3.2,5.6,2.5,36.5*,>38
CC1=NN(Cc2ccccc2)C(=O)C1C(c1ccccc1)C(C#N)C#N (stereo unspecified),5.9,1.5,2.3,9.6,2.0,87.5*,8.7*
O=C(/C=C/c1ccccc1)Nc1ccc(NC(=O)c2cccs2)cc1,-4.3,-4.0,-2.8,34.7*,4.4,2.6,.
CS(=O)(=O)c1ccccc1-c1nnc(NC(=O)C2=COCCO2)o1,-11.6,4.4,-1.3,9.8,.,4.0,.
CC(C)c1cccc(OCCN2CCCC2)c1,-2.1,-3.6,1.2,6.4,1.4,-2.2,.
c1ccc(-c2nc(N3CCCCCC3)c3ccccc3n2)nc1,81.0,-0.4,2.9,12.0,2.1,32.2*,>38
O=C(Nc1ccccc1)Nc1ccc(O)c2ccccc12,6.7,-48.0,.,.,3.1,60.0*,3.01*
OC(c1ccccc1)c1ncc(-c2cccc(OCc3ccccc3)c2)[nH]1 (stereo unspecified),.,.,1.2,-3.5,.,.,.
COc1ccc(OCCOC(=O)CN2C(=O)NC3(CCCC3)C2=O)cc1,-10.1,-8.4,1.1,-5.2,-0.6,-5.5,.
Clc1ccccc1CSc1nc2ccncc2[nH]1,-1.0,4.0,0.8,-5.8,-0.1,0.0,.
COc1ccc(C2CC(c3ccccc3)=NN2C(=O)COC(=O)c2cccc(N)c2)cc1 (stereo unspecified),1.1,-7.8,18.0,-0.3,2.9,.,.
O=C(CCl)c1ccc2c(c1)CCN2C(=O)C1CCCCC1,99.7,3.4,6.9,4.9,0.3,80.2*,>38
O=C(NC1CCCCC1)C(c1cccnc1)N(C(=O)CCl)c1ccc(F)cc1 (stereo unspecified),59.0,-11.4,-0.3,-1.1,-0.9,73.2*,11.5*
CC1(C(=O)NCc2ccco2)Cc2c(-c3cccc(C(F)(F)F)c3)ccnc2O1 (stereo unspecified),.,.,-3.6,-2.6,.,.,.
COc1ccc(/C=C2/C(=O)N(c3ccccc3)N=C2C)cc1Br,3.0,-245.8,5.3,11.2,1.6,45.1*,8.04*
O=C(NCC1COc2ccccc2O1)C1CCN(S(=O)(=O)c2ccc(Cl)cc2)CC1 (stereo unspecified),-14.2,-1.2,-2.4,4.6,-0.3,.,.
O=C(c1c[nH]c(C(=O)C(Cl)(Cl)Cl)c1)c1c(F)cccc1F,-1.9,-12.3,2.2,5.2,3.4,14.3,.
O=C(NC1CCCC1)C(c1ccc(F)cc1)N(Cc1ccc(F)cc1)C(=O)CCl (stereo unspecified),-1.0,-7.8,-0.5,9.9,2.3,55.8*,1.75*
Cn1c(-c2ccccc2)c(C(=O)CCl)c2ccccc21,.,.,0.0,12.3,.,41.9*,14.2*
Cc1[nH]nc2c1C(c1cccs1)C(C#N)=C(N)O2 (stereo unspecified),0.7,-2.5,1.6,4.8,-0.8,54.0*,34.2*
CC(C)c1ccc(N(CC(=O)N2CCN(Cc3ccccc3)CC2)S(C)(=O)=O)cc1,-4.6,0.0,1.6,9.6,-2.4,.,.
SMILES,Mtb betalactam,Rv3671c inh,FBA Mtb inh,GDH-TPI inh,UGM FP inh,RecA intein inh,GFP chromophore
O=C(N[C@H]1/C=C\[C@@H](O)CCCC1)OCc1ccccc1,.,.,3.0,1.8,.,.,.
Cc1[nH]n(-c2ccccc2)c(=O)c1C(C[N+](=O)[O-])c1ccc(Cl)cc1 (stereo unspecified),100.1,-76.6,1.0,0.8,.,81.9*,15.2*
O=C(Nc1cc(Cl)ccc1Cl)c1ccco1,-4.8,7.4,1.7,-2.5,-1.7,-2.1,.
CC1=NN(c2ccc(Cl)cc2)C(=O)C1,1.3,-186.2,1.1,-1.3,0.4,95.9*,3.45*
Cc1ccc(Sc2c(C)[nH]n(C(C)(C)C)c2=O)cc1,-17.2,-1.7,-1.5,8.9,-0.5,50.1*,39.7*
CCCc1[nH]nc2c1C(CCc1ccccc1)C(C#N)=C(N)O2 (stereo unspecified),-4.5,-1.1,5.5,17.1,2.6,55.4*,22.2*
CS/C(Nc1cc(Cl)ccc1Cl)=C(/C#N)C(=O)c1ccco1,99.8,-16.2,-1.6,29.9,-1.1,64.9*,27.3*
O=C(c1cccc(C(F)(F)F)c1)C1CCCN(Cc2ncc[nH]2)C1 (stereo unspecified),-1.4,4.3,1.9,3.1,-0.8,37.6*,>38
Cc1[nH]n(-c2ccccc2)c(=O)c1Sc1ccc(Cl)cc1,-3.0,5.0,-6.9,8.3,2.8,57.3*,20*
CCCCCCCCCCCCCCCCn1cc[n+](C)c1,95.4,13.2,-3.7,3.1,0.5,47.6*,12.1*
CCOC(=O)c1nnc(-c2ccccc2)nc1NCc1ccc(Cl)cc1,97.5,3.6,-1.8,19.1,1.6,2.2,.
O=Cc1ccc(OC(=O)C2CC(=O)N(c3ccc(F)cc3)C2)cc1 (stereo unspecified),5.4,-5.9,-0.9,31.1*,0.1,4.6,.
CCN(c1ccccc1)S(=O)(=O)c1ccc(OC)c(NC(=O)c2cc(F)c(F)c(F)c2F)c1,-6.2,-3.8,-1.5,7.0,-2.3,.,.
COc1ccc(C(=O)C2C(c3ccc(-c4ccccc4[N+](=O)[O-])o3)NC(=O)NC2(O)C(F)(F)F)cc1 (stereo unspecified),4.5,-57.9,4.7,4.0,3.6,64.5*,32.3*
COc1ccc(C(=O)/C=C/Sc2nc3ccccc3o2)cc1,98.2,-16.7,-0.3,10.7,-1.9,45.8*,>38
O=C(O)c1cccc(Cn2c(Cl)c(/C=N/Nc3ccccc3)sc2=O)c1,67.7,-6.7,2.1,23.8,-2.5,30.4*,>38
CCN(CC(=O)Nc1ccc(NC(C)=O)cc1)C(=O)c1ccccc1SCC(=O)N1CCCC1,3.6,-14.1,-0.6,0.0,0.8,.,.
